Assay outcomes deposited in PubChem BioAssay by Broad Institute.
The list is a sample of the results.
aSyn UTR act – Activators via SNCA 5'UTR binding, MLPCN | actives 7.1% (n = 300,000) | alpha-synuclein 5'UTR reporter, activators screen | AID 1814 | activity score, % (tested at 7.5 µM), hits read low; in the data active means activity score below about -60%
An asterisk follows results filed as active.

SMILES | aSyn UTR act
CC1=NN(c2nc(-c3ccc(C)cc3)cs2)C(=O)C1N=Nc1ccccc1O (stereo not given) | 63
CC(C)c1ccc(NC(=S)N2CCCC2)cc1 | -86*
CCOC(=O)c1ccc(OS(=O)(=O)c2ccccc2)c(OC)c1 | -195*
CN=C1S/C(=C\c2ccc(O)c(OC)c2)C(=O)N1C | -110*
CC(C)(C)c1cc(C(=O)N/N=C/c2ccccc2O)n(-c2ccccc2)n1 | 62
CCCC(=O)Nc1nnc(-c2ccc3c(c2)OCO3)s1 | -141*
COCC1CCCCN1C(=O)c1ccc2oc(CCCc3ccccc3)nc2c1 (stereo not given) | -86*
CCn1cnc2cc(NCc3ccc(Cl)cc3)ccc21 | -111*
O=C(Nc1nc(-c2cccc3ccccc23)cs1)c1ccc2c(c1)S(=O)(=O)c1ccccc1C2=O | -143*
COc1ccc(NC(=O)/C(C#N)=C\c2ccc(N3CCOCC3)o2)cc1 | -95*
COc1cc(OC)cc(C(=O)Nc2ccc3c(c2)OCCO3)c1 | -123*
O=C(Nc1ncccc1Cl)c1cc2ccccc2o1 | -74*
CCN(CC)CCCNC(=O)c1sc2nc(-c3ccc(F)cc3)cn2c1C | -108*
O=C(Nc1cc(Cl)ccc1-n1cncn1)c1ccc([N+](=O)[O-])o1 | -70*
Cc1cccc(-c2noc(Cc3ccc(Cl)cc3)n2)c1 | -98*
CCOC(=O)C1=C(N)n2c(s/c(=C\c3cccnc3)c2=O)=C(C(=O)OC)C1c1cccnc1 (stereo not given) | -66*
Cc1ccc2nc(=O)c(NNc3ccccc3)cnc2c1 | -218*
C/C(=N\NC(N)=S)C1=CCC2C3CC[C@H]4CC(O)CC[C@]4(C)C3CC[C@]12C (stereo not given in full) | -95*
O=C(C[n+]1cn(C(F)F)c2ccccc21)c1ccc(OC(F)F)cc1 | -129*
CC(C)(C)c1ccc(C(=O)NNC(=O)C2CCCCC2)cc1 | -64*
CCOC(=O)c1ccc(NC(=O)c2cc3c(s2)CCC3)cc1 | -154*
CCOC(=O)c1cnc2cc3c(cn2c1=O)CCCC3 | -132*
O=C(CCSc1ccccc1)Nc1ccccc1Br | -91*
O=C1c2ccccc2CN1CCSC(=S)N1CCOCC1 | -105*
Cc1cc(/C=C2/C(=O)N(C)C(=S)N2C)c(C)n1C1CC1 | -140*
SMILES | aSyn UTR act
Cc1nn(-c2ccccc2)c(/N=C/c2ccc(O)cc2)c1-c1ccccc1 | -134*
S=c1nc[nH]c2nc[nH]c12 | 67
CSC1=NSC2=NC(=O)/C(=C\c3cccs3)C(=N)N12 | -199*
O=C(Cc1cccs1)N/N=C/C(Br)=C/c1ccccc1 | -258*
Cn1nnnc1SCC(=O)Nc1ccc2c(c1)OCCO2 | -86*
NC(=O)c1c(NC(=S)Nc2ccccc2)sc2c1CCCC2 | -67*
c1ccc(-c2nnc(-c3ccccn3)nn2)nc1 | -122*
O=C(Nc1cnc2ccccc2c1)c1ccco1 | -95*
Cc1ccc2c(c1)cc1c(=O)[nH]ncn12 | -67*
Cc1cccc(/C=C(\C(=O)C(=O)O)c2ccc3ccccc3n2)c1 | -118*
CC(C)(C)SCCNC(=O)/C=C/c1ccccc1 | -113*
COC(=O)c1sccc1NC(=O)COc1ccc(F)cc1Cl | -99*
N/C(=N\OC(=O)CCC1CCCC1)c1ccccc1 | -126*
COc1ccc(C(=O)NCCc2c[nH]c3ccccc23)cc1 | -184*
Cc1cc(SCC(=O)c2cccs2)nc2ccccc12 | -81*
Cc1cccc(C(=O)Nc2nc(C)c(C(=O)Nc3ccc4c(c3)CCC4)s2)c1 | -121*
Nc1nc(-c2ccc3c(c2)OCCO3)cs1 | -86*
COc1ccc(Cn2c(-c3ccc(Br)cc3)c[n+]3ccccc23)cc1 | -143*
COc1ccc(C(NC(C)=O)c2ccc3cccnc3c2O)c(OC)c1 (stereo not given) | 83
CCOc1ccc(NC(=S)Nc2cccc3ccccc23)cc1 | -63*
O=C(O)c1cc(N/N=C/c2ccc(OCc3ccccc3)cc2)ccc1Cl | -172*
Oc1nc(Nc2ccccc2)sc1/C=C1\C=Nc2ccccc21 | -112*
COc1cc(NC(=O)COc2ccccc2Cl)ccc1NC(=O)c1cccs1 | -113*
COc1ccc(-n2c(C)cc(/C=C3/SC(=S)N(C)C3=O)c2C)cc1 | -85*
Cc1ccc(C(=O)N2c3ccccc3CC2C)o1 (stereo not given) | -92*
SMILES | aSyn UTR act
O=C(Nc1cnc2ccccc2c1)c1cccnc1 | -101*
CCCCC(=O)N/C(N)=N/c1nc2ccccc2o1 | -206*
COc1cccc(Nc2nc3ccc(OC)cc3s2)c1 | -168*
O=C(Nc1ccc2c(c1)OCO2)N1CCC(CO)(CC2CCCCO2)CC1 (stereo not given) | -91*
S=C(NCCC1=CCCCC1)Nc1ccc(Cl)cc1 | -110*
COc1ccc(/C=N/NC(=O)c2sccc2C)c2ccccc12 | -110*
N#Cc1c(N)n(C2CCCCC2)c2nc3ccccc3nc12 | 62
Cc1ccc(NC(=O)Nc2ncnc3nc[nH]c23)cc1 | -106*
O=C(NNc1c2ccccc2nc2ccccc12)c1ccc(O)cc1O | -79*
CC1(C)CC(=O)c2sc(NC(=O)C3COc4ccccc4O3)nc2C1 (stereo not given) | -101*
CCc1ccccc1NC(=O)c1cc(-c2cccc(O)c2)on1 | -81*
O=C(c1ccc(COc2ccc3c(c2)CCC3)o1)N1CCN(c2ccccc2)CC1 | -73*
O=C(NCC1CCCO1)c1ccc(N2CCCCC2)nc1 (stereo not given) | -83*
CC1(C)CCC(=O)N2CC[C@H]3C[C@H](OC(=O)Nc4ccc(Br)cc4)C[C@@H]1[C@H]32 | -68*
COC(=O)c1cn(C(=O)/C=C/c2ccc(OC)c(OC)c2)c2ccccc12 | -78*
CN(C(=O)c1ccco1)c1nnc(C23CC4CC(CC(C4)C2)C3)s1 | -144*
O=C(O)c1ccc2nc(-c3ccccc3)c(-c3ccccc3)nc2c1 | -93*
Cc1cc(C)cc(NC(=O)CSc2nnc(-c3ccccc3C)o2)c1 | -119*
CCOC(=O)c1c(C)oc2c1c(C(c1cccnc1)N1CCCCC1)c(O)c1ccccc12 (stereo not given) | -146*
C=CCn1c(C)cc(C(=O)COC(=O)c2ccc(N)c([N+](=O)[O-])c2)c1C | -142*
Clc1cccc(Cl)c1COn1nnc2ccccc21 | -149*
Cc1cccc(C(=O)Nc2nc3ccc(S(C)(=O)=O)cc3s2)c1 | -281*
COc1ccc(N2C(=S)N(C(=O)c3ccccc3)C(=Nc3ccccc3)C2=Nc2ccccc2)cc1 | -120*
CCOc1ccc(/C(O)=C2/C(=O)C(=O)N(c3nc(C)c(C)s3)C2c2ccco2)cc1 (stereo not given) | -85*
COc1ccc2cc1Oc1ccc(cc1)CC1c3c(cc(OC)c4c3Oc3cc5c(cc3O4)CCNC5C2)CCN1C (stereo not given) | 114
SMILES | aSyn UTR act
COCc1cc(C)nc2sc(C(=O)Nc3ccccc3F)c(N)c12 | -82*
OCCNc1c2ccccc2nc2ccccc12 | -167*
O=C(NCCc1ccccc1)c1nccc2ccccc12 | -111*
O=C(CC(=O)c1cc(Cl)ccc1O)c1ccccc1 | -99*
CCOc1ccc(-c2nnc(-c3ccncc3)o2)cc1 | -63*
Cn1c(NCc2ccccc2O)nc2ccccc21 | -272*
Cc1cc(C(=O)CSc2nc3ccccc3c(=O)[nH]2)c(C)n1CC1CCCO1 (stereo not given) | -115*
Nc1ccccc1SCc1csc(-c2ccc(Cl)cc2)n1 | -72*
CCn1cc(Cl)c(C(=O)Nc2ccc(OC)c(OC)c2)n1 | -66*
FC(F)(F)c1ccccc1/C=N/N1CCN(Cc2ccccc2)CC1 | -72*
Nc1ccc(-c2nnc(-c3ccc(N)cc3)o2)cc1 | -106*
Cc1ccc(-c2cn(-c3ccccc3F)c(=S)[nH]2)cc1 | -124*
CCOC(=O)c1[nH]c(C)c(C(=O)Nc2ccc(C)c(Cl)c2)c1C | -92*
O=C(NNc1c(F)c(F)cc(F)c1F)c1cc2ccccc2oc1=O | -122*
Cc1c(C(=O)NCCC2=CCCCC2)cccc1[N+](=O)[O-] | -90*
CC1CCc2c(sc(NC(=O)C3CCCO3)c2C#N)C1 (stereo not given) | -114*
Cc1ccnc(NC(=O)COc2ccc3c(c2)CCC3)c1 | -90*
